Source: PubChem BioAssay
Inconclusive results are not listed. Active and inactive are the calls of the source. Unless noted, no stated cut-off is given here; in the data, active means inhibition above about 80%; inactive means the rest.

Experiments:
[1] = viability loss in pontine glioma line – cell-based, SU-DIPG-XVII, MIPE5.0, CellTiter-Glo, qHTS, dose response (AID 1347060; cut-off not given, nearly all actives have AC50 up to about 26 µM;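 further: cells exposed to compound for 48 hours before viability readout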); conditions: CellTiter-Glo ATP luminescence
[2] = viability loss in pontine glioma line – cell-based, JHH-DIPG-1, MIPE4.0, CellTiter-Glo, qHTS, dose response (AID 1347062; cut-off not given, nearly all actives have AC50 up to about 27 µM;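 further: cells exposed to compound for two days before readout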); conditions: JHH-DIPG-1 viability, CellTiter-Glo ATP luminescence
[3] = viability loss in pontine glioma line – cell-based, SU-DIPG-IV, MIPE4.0, CellTiter-Glo, qHTS, dose response (AID 1347063; cut-off not given, nearly all actives have AC50 up to about 30 µM;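 further: compound exposure lasted 48 hours before the viability readout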); conditions: CellTiter-Glo ATP luminescence
[4] = viability loss in pontine glioma line – cell-based, SU-DIPG-XXV, MIPE5.0, CellTiter-Glo, qHTS, dose response (AID 1347065; cut-off not given, nearly all actives have AC50 up to about 26 µM;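 further: cells exposed to compound for 48 hours before ATP readout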); conditions: CellTiter-Glo ATP luminescence
[5] = JHH-DIPG-1 glioma cell viability, MIPE5.0 library, CellTiter-Glo luminescence, qHTS (AID 1347067; cut-off not given, nearly all actives have AC50 up to about 26 µM;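 further: cells exposed to compound for 48 hours before readout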); conditions: JHH-DIPG-1 glioma viability, CellTiter-Glo ATP luminescence
[6] = viability loss with induced miR-34 in A549 – imaging, A549 dox-inducible miR-34, nuclei and caspase counts, primary screen (AID 1347080;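 active means compounds whose cell count with miR-34 switched on is under 0.7 times the count with it off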); conditions: A549 miR-34 inducible, Hoechst nuclei count, 48 h
[7] = MELAS cybrid and Rieske KO viability enhancers – cell-based, MELAS cybrids, Rieske KO mouse fibroblasts, CellTiter-Glo, primary screen (AID 1508586;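 active means mean z-score across replicates of 1.96 or higher in either the MELAS or the Rieske mutant cell line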;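 further: z relative to plate mean and SD of compound and empty wells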); conditions: low glucose
[8] = growth inhibition, single agent or in combination, cell-based, chromothripsis tumors, cisplatin or BGB combos (AID 1671449); conditions: LFS_MB_P medulloblastoma cells;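 further: cells exposed for 96 hours; 0% = vehicle DMSO and 100% = killing by high DMSO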
[9] = growth inhibition, single agent and combos, cell-based, chromothripsis tumors, cisplatin or BGB combos (AID 1671450); conditions: HDN33 neuroblastoma cells, stronger effect = higher value;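 further: cells exposed to compound for four days; 0% = vehicle DMSO and 100% = cell killing by high DMSO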
[10] = growth inhibition, single agents and combos, ICB984, cell-based, cisplatin or BGB combos, synergistic combos for chromothripsis tumors (AID 1671451; call rule not given here;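 further: cells exposed for 96 hours before readout; 0% = vehicle DMSO and 100% = killing by high DMSO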); conditions: ICB984 medulloblastoma cells, drug combinations, stronger effect = higher value
[11] = growth inhibition, single agents and combos, HTB85, cell-based, BGB or cisplatin IC20 combos, synergistic combos for chromothripsis tumors (AID 1671453); conditions: HTB85 osteosarcoma cells, drug combinations, stronger effect = higher value;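 further: cells exposed for 96 hours before readout; 0% = vehicle DMSO and 100% = high DMSO killing control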
[12] = growth inhibition, MDA-MB-436, cell-based, BGB or cisplatin combos, synergistic combos for chromothripsis tumors (AID 1671458; call rule not given here;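 further: cells exposed for 96 hours; 0% = vehicle DMSO and 100% = killing by high DMSO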); conditions: MDA-MB-436 breast carcinoma growth inhibition, drug combinations, stronger effect = higher value
[13] = BT084 cell growth, single and combined drugs, ICGC_MB145, cisplatin and BGB IC40 combos (AID 1671461); conditions: BT084 medulloblastoma cells, drug combinations, stronger effect = higher value;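 further: cells exposed to drugs for 96 hours; 0% = vehicle DMSO and 100% = high DMSO full killing control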
[14] = RCMB18 cell growth, single agent and combined, cisplatin and BGB IC40 combos (AID 1671462); conditions: RCMB18 medulloblastoma cells, stronger effect = higher value;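 further: cells exposed to compound for four days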
[15] = CRL1545 cell growth, single agent and combined, cisplatin and BGB IC20 combos (AID 1671464); conditions: CRL1545 osteosarcoma cells, stronger effect = higher value;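 further: cells exposed to compound for 96 hours before readout; 0% = vehicle DMSO and 100% = high DMSO killing control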
[16] = measured here: with BGB IC20 combination, at 0.5 µM
[17] = measured here: with cisplatin IC20 combination, at 0.5 µM

SMILES: Cc1ccc2nc(NCCN)c3ncc(C)n3c2c1
- AC50 [1]: 8.33 µM (active)
- AC50 [2]: 2.35 µM (active)
- AC50 [3]: 20.9 µM (active)
- AC50 [4]: 8.33 µM (active)
- AC50 [5]: 13.2 µM (active)
- fold change ([6]; stronger effect = lower value, cell number ratio, induced over uninduced): 1.09 (inactive)
- fold change ([6]; measured here: relative caspase fold change +Dox/-Dox): 0.561
- cell count ([6]; measured here: total cells with miR-34 induction, stronger effect = lower value): 6190
- cell count ([6]; measured here: total cells without miR-34 induction): 5680
- z-score ([7]; MELAS cybrid survival, CellTiter-Glo 48 h, stronger effect = higher value): -0.409 (inactive)
- z-score ([7]; Rieske KO mouse fibroblast survival, CellTiter-Glo 72 h): -2.24
- inhibition ([8]; at 0.5 µM, stronger effect = higher value): 11.2% (inactive)
- inhibition ([8]; measured here: combination with BGB IC20, at 0.005 µM): 0.796%
- inhibition ([8]; measured here: combination with BGB IC40, at 0.005 µM): -31.1%
- inhibition ([8]; measured here: combination with BGB IC40, at 0.05 µM): -6.91%
- inhibition ([8]; measured here: combination with cisplatin, at 0.5 µM, stronger effect = higher value): 74.2%
- inhibition ([8]; measured here: combination with cisplatin, at 5 µM, stronger effect = higher value): -17.8%
- inhibition ([9]; BGB combo, at 5 µM): 63.5%
- inhibition ([9]; at 0.5 µM): -5% (inactive)
- inhibition ([9]; cisplatin combo, at 5 µM): 55.9%
- inhibition [9, 16]: -7.6%
- inhibition [9, 17]: 2.54%
- inhibition ([9]; single agent, at 5 µM): 57.3%
- inhibition ([10]; BGB IC20 combo, at 0.005 µM): 10.7%
- inhibition ([10]; BGB IC40 combo, at 0.005 µM): -98.8%
- inhibition ([10]; BGB IC40 combo, at 0.05 µM): 52.7%
- inhibition ([10]; at 0.5 µM): -16% (inactive)
- inhibition ([10]; cisplatin combo, at 0.05 µM): 50.8%
- inhibition ([10]; cisplatin combo, at 0.5 µM): -17.9%
- inhibition ([10]; cisplatin combo, at 5 µM): -22.2%
- inhibition ([10]; measured here: 5 uM single agent, at 5 µM): -10.1%
- inhibition ([11]; at 0.5 µM): 7.35% (inactive)
- inhibition ([11]; measured here: with BGB IC20, at 0.5 µM): 19.2%
- inhibition ([11]; measured here: with BGB IC20, at 5 µM): 98.1%
- inhibition ([11]; measured here: with cisplatin IC20, at 0.5 µM): -7.65%
- inhibition ([11]; measured here: with cisplatin IC20, at 5 µM): 89.2%
- inhibition ([11]; single agent, at 5 µM): 91.7%
- inhibition ([12]; at 0.5 µM): -3.06% (inactive)
- inhibition ([12]; measured here: BGB combination, at 0.5 µM): -13.7%
- inhibition ([12]; measured here: BGB combination, at 5 µM): 65.6%
- inhibition ([12]; measured here: cisplatin combination, at 0.5 µM): 6.41%
- inhibition ([12]; measured here: cisplatin combination, at 5 µM): 80.2%
- inhibition ([13]; at 0.5 µM): 4.08% (inactive)
- inhibition ([13]; cisplatin combination, at 0.5 µM): -3.36%
- inhibition ([13]; cisplatin combination, at 5 µM): 46.6%
- inhibition ([13]; measured here: BGB IC40 combination 0.05 uM, at 0.05 µM): -4.49%
- inhibition ([13]; single agent, at 5 µM): 32.4%
- inhibition ([14]; at 0.5 µM): 1.56% (inactive)
- inhibition ([14]; cisplatin combo, at 5 µM): 76%
- inhibition ([14]; measured here: BGB IC40 combination, at 0.05 µM): 1.88%
- inhibition ([14]; measured here: combination with cisplatin, at 0.5 µM): 32.9%
- inhibition ([14]; single agent, at 5 µM): 33.3%
- inhibition ([15]; at 0.5 µM): -12.7% (inactive)
- inhibition [15, 16]: -11.3%
- inhibition [15, 17]: -13.3%
- inhibition ([15]; single agent, at 0.05 µM): -17.3%
- inhibition ([15]; single agent, at 5 µM): 99.7%
